# Calls of active or inactive are those of the source. Calls follow the shape of the dose curve; as a rule, active = well fitted curve in the direction sought with a large enough effect in the repeat runs; inconclusive = weak or mixed curves; inactive = flat fitted curve, though single readings scatter. Positions of bridges follow the written chain, without caps; N, C: chain ends. Non-standard residues stand in square brackets, D forms with d. Residues, ends and D or L forms follow the SMILES beside them. hArg = N=C(N)NCCCC[C@H](N)C(=O)O; Mpa = O=C(O)CCS
# Test: qHTS assay to test for compound auto fluorescence at 590 nm (red) in HepG2 cells (AID 720674)
# Conditions: HepG2 autofluorescence, red 540/590 nm, 1 h; series mostly up to 91.3 µM; fluorescence, relative to Rose Bengal: at the top concentration
# From the text: U.S. Tox21 Program National Center for Advancing Translational Sciences [NCATS] NIH Chemical Genomics Center [NCGC] U.S. Environmental Protection Agency [EPA] National Institutes of Environmental Health Sciences [NIEHS] National Toxicology Program [NTP] U.S. Food and Drug Administration [FDA] Tox21 Assay Overview: Compound auto fluorescence often interferes with screening of the compound library against various biological targets and signaling pathways. Some of these compounds may have fluorophoric properties. Such properties may interfere with the assay outputs resulting in false positives and/or negatives. To decrease such complications and ensure the compound activities are relevant in terms of biological response, the Tox21 10K compound library was screened for auto fluorescence. From the fluorophores used as reporter signals in our screening assays, the auto fluorescence equivalencies of compounds against three fluorophores have been evaluated: Triamterene, Fluorescein and Rose Bengal sodium for blue, green and red fluorescence, respectively. The fluorescence intensities were measured using Excitation/Emission wavelengths at 405/460nm, 485/535nm and 540/590nm for blue, green and red labels, respectively. This assay includes the red fluorescence data.
# Tox21 Assay Protocol Summary: 2,000 HepG2 cells in 5 uL of culture medium (MEM containing 10% FBS) per well were dispensed into black wall/clear bottom 1536-well plates using a Multidrop Combi Dispenser (ThermoFisher Scientific, Waltham, MA). The assay plates were incubated overnight at 37 C to allow cell attachment to the well bottom, followed by the transfer of 23 nL compound or DMSO vehicle by a pintool work station (Kalypsys , San Diego, CA). After the assay plates were incubated for 1 hr at 37 C and 5% CO2, fluorescence intensities in the assay plates were measured by an Envision (PerkinElmer, Shelton, CT) plate reader using three labels for measuring blue, green and red fluorescence at […] 460, 535 and 590 nm respectively.
# % is scaled to controls: 0 for no effect and ±100 for the full control effect.
Compound,"fluorescence, relative to Rose Bengal",outcome
OCC1(CO)COCOC1,0.143% (inactive),–
CC(C)=CCC[C@@](C)(O)[C@H]1CC=C(C)CC1,0.0883% [at 46 µM] (inactive),–
COC(C)(OC)OC,-0.0488% (inactive),–
COS(=O)(=O)O,0.0039% (inactive),–
COc1ccc2c(c1)c1c3n2CCN(C)C3=NCC1,-0.178% [at 46 µM] (inactive),–
CSc1cnccn1,0.0658% (inactive),–
CC(=O)O[C@@H]1CC2CCC1(C)C2(C)C (stereo not given in full),–,inactive
O=C(O)CNC(=O)CNC(=O)CNC(=O)CSC(=O)c1ccccc1,0.113% [at 46 µM] (inactive),–
CC(C)(CO)C(O)C(=O)NCCCO (stereo not given),-0.0171% (inactive),–
OC[C@H]1O[C@@H](O[C@@H]2[C@@H](CO)O[C@](O)(CO)[C@H]2O)[C@H](O)[C@@H](O)[C@H]1O,0.0579% [at 46 µM] (inactive),–
C=CC(=O)CCCCC,-0.0531% [at 95.7 µM] (inactive),–
CCCC(=O)Nc1ccc(OCC(O)CNC(C)C)c(C(C)=O)c1 (stereo not given),-0.376% [at 18.6 µM] (inactive),–
c1ccc(-c2nn[nH]n2)cc1,0.0647% (inactive),–
Fc1ccccc1,-0.226% (inactive),–
CC(N)CCCC(C)(C)O (stereo not given),-0.0669% [at 46 µM] (inactive),–
CC1(C)[C@H]2CC[C@](C)(C2)[C@H]1O,0.0812% [at 95.7 µM] (inactive),–
CC(C)Nc1ccccc1,0.0184% (inactive),–
O=C(Cl)c1ccccc1[N+](=O)[O-],-0.0267% [at 95.7 µM] (inactive),–
NCC1(Cc2noc(=O)[nH]2)CCCCC1,0.0478% (inactive),–
CC1=C(C(=O)O)N2C(=O)[C@@H](NC(=O)[C@H](N)c3ccccc3)[C@H]2SC1,0.457% [at 46 µM] (inactive),–

Compound,"fluorescence, relative to Rose Bengal",outcome
Cc1ccc(C)c([N+](=O)[O-])c1,0.107% (inactive),–
O=C(CCCCC(=O)Nc1c(I)cc(I)c(C(=O)O)c1I)Nc1c(I)cc(I)c(C(=O)O)c1I,-0.218% [at 46 µM] (inactive),–
CC(=O)C(C)O (stereo not given),0.387% (inactive),–
NCc1ccc(S(N)(=O)=O)cc1,-0.36% [at 18.6 µM] (inactive),–
ONc1ccccc1,0.119% [at 95.7 µM] (inactive),–
CCCCOCC(C)O (stereo not given),-0.0557% [at 95.7 µM] (inactive),–
COC(=O)c1cccc(Cl)c1,0.0174% (inactive),–
CC1(C)Oc2ccc(C#N)cc2[C@@H](N2CCCC2=O)[C@@H]1O,–,inactive
CC(C)[C@H]1CC[C@H](C)C[C@@H]1O,-0.234% [at 95.7 µM] (inactive),–
Cc1c(NC(=O)c2cccnc2)c(=O)n(-c2ccccc2)n1C,0.269% [at 18.6 µM] (inactive),–
Cc1ccc2c(c1)C(=O)c1ccccc1C2=O,-0.199% (inactive),–
C=C(C)[C@@H]1CC=C(C)C(=O)C1,-0.707% (inactive),–
NC(=O)[C@@H]1CSSCCC(=O)N[C@@H](CCCCN=C(N)N)C(=O)NCC(=O)N[C@@H](CC(=O)O)C(=O)N[C@@H](Cc2c[nH]c3ccccc23)C(=O)N2CCC[C@H]2C(=O)N1 ([Mpa][hArg]GDWPC-NH2; disulfide 1-7),-0.246% [at 46 µM] (inactive),–
OCCN1CCOCC1,0.0398% (inactive),–
CN(C)CCCCl,0.052% [at 95.7 µM] (inactive),–
CC(=O)CC(=O)Nc1ccc(C)cc1C,0.0347% (inactive),–
CCCCOC(=O)[C@H](C)O,0.0877% (inactive),–
C/C(CC(C)C)=N\O,-0.193% (inactive),–
Cc1cc(-c2ccccc2)nnc1NCCN1CCOCC1,0.142% [at 46 µM] (inactive),–
OC[C@@H](O)C(O)[C@@H](O)CO (stereo not given in full),-0.0504% [at 95.7 µM] (inactive),–
